Source: PubChem BioAssay (EPA / NIEHS)
Inconclusive results are not listed. Active and inactive are the calls of the source. The calls were made as follows, unless noted: active = hit-call score of the fitted dose curve at least 0.9, where 1 is the maximum; inactive = score below 0.9.

What was measured:
[1] = BSK_3C_Proliferation: Cell Proliferation Assessment in the BioMAP Diversity Plus: 3C Assay (AID 2283006); settings: primary human endothelial cells (HUVEC);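 as to AC50: potency may reflect either rise or fall in cell number versus DMSO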
Outline: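 Proliferation as total protein: sulforhodamine B (0.1%) stain of TCA-fixed subconfluent human umbilical vein endothelial cells, absorbance 560 nm, 48 h after dosing. Activity fitted in both directions against DMSO baseline.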

[2] = BSK_3C_Vis: BioMAP Diversity Plus: 3C Assay for Morphology Visualization (AID 2283025); settings: primary human endothelial cells (HUVEC);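 also: fitted both ways so gain or loss versus DMSO counts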;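 as to AC50: light microscopy image of cell morphology used as background control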
Outline: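 Light-microscopy visualization of HUVEC cultures at 24 h post-treatment, with DMSO as baseline for bidirectional fitting.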

[3] = read-out: Transforming growth factor beta 1 (TGFb1), TGFB1 (gene 7040); test: BSK_BE3C_TGFb1: BioMAP Diversity Plus: BE3C Assay for Transforming growth factor beta 1 (TGFb1) Biomarker Activity (AID 2283036;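 also: TGF-b1 protein level measured by ELISA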); settings: primary human bronchial epithelial cells; actives raise or lower the signal
Outline: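 ELISA readout of TGF-b1 from human lung bronchial epithelial primary cells, taken 24 h post-treatment. Gain or loss of signal fitted relative to DMSO baseline, with parallel SRB staining for overt cytotoxicity.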

[4] = BSK_CASM3C_SRB: Viability Assessment in the BioMAP Diversity Plus: CASM3C Assay (AID 2283050); settings: primary human coronary artery smooth muscle cells
[5] = read-out: Transforming growth factor beta 1 (TGFb1), TGFB1 (gene 7040); test: BSK_KF3CT_TGFb1: BioMAP Diversity Plus: KF3CT Assay for Transforming growth factor beta 1 (TGFb1) Biomarker Activity (AID 2283072); settings: primary human keratinocytes with fibroblasts; actives raise or lower the signal
Outline: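 ELISA quantifies TGF-b1 at 24 h post-dose in a primary human skin co-culture of keratinocytes and fibroblasts, with gain or loss judged against DMSO. Parallel SRB total-protein staining flags overt cytotoxicity.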

CD40, CD40 (gene 958) = test: BSK_LPS_CD40: BioMAP Diversity Plus: LPS Assay for CD40 Biomarker Activity (AID 2283076); settings: primary human HUVEC with PBMC; actives raise or lower the signal
Outline: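 CD40 signal, measured by ELISA, is fitted in both directions relative to DMSO vehicle. The system is an LPS-driven human vascular primary co-culture of endothelial cells and PBMC, sampled 24 h after compound addition.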

[6] = BSK_BT_PBMCCytotoxicity: PBMC Cytotoxicity Assessment in the BioMAP Diversity Plus: BT Assay (AID 2284225); settings: primary human B cells with PBMC;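 also: PBMC viability measured by Alamar Blue dye reduction fluorescence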
Outline: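 Viability by Alamar Blue reduction (6 h, ex/em 546/580 nm) after 90 h culture of SEB/TSST-1-activated PBMC (20 ng/mL each) given compound 1 h before activation. DMSO served as baseline for curve fitting.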

[7] = read-out: Secreted IgG (sIgG), gene 3500; test: BSK_BT_sIgG: BioMAP Diversity Plus: BT Assay for Secreted IgG (sIgG) Biomarker Activity (AID 2284226); settings: primary human B cells with PBMC
Outline: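 ELISA quantitation of secreted IgG from human B cells co-cultured with PBMC, sampled 24 h post-dosing. Values fitted relative to DMSO vehicle as baseline, positive fitting direction.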

[8] = read-out: Interleukin 6 (IL6), IL6 (gene 3569); test: BSK_BT_xIL6: BioMAP Diversity Plus: BT Assay for Interleukin 6 (IL6) Biomarker Activity (AID 2284228); settings: primary human B cells with PBMC
Outline: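 Chemical added to human B cell/PBMC co-culture → 24 h → supernatant IL-6 by Luminex xMAP → fit vs DMSO baseline, upward direction.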

[9] = read-out: Interleukin 17A (IL17A), IL17A (gene 3605); test: BSK_BT_xIL17A: BioMAP Diversity Plus: BT Assay for Interleukin 17A (IL17A) Biomarker Activity (AID 2284229); settings: primary human B cells with PBMC
Outline: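 Chemicals were added to a human B cell and PBMC co-culture. After 24 h, secreted IL-17A was measured with Luminex xMAP. Curves were fitted in the positive direction, with DMSO wells as baseline.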

[10] = read-out: Tumor necrosis factor (Homo sapiens) (UniProt P01375); test: BSK_BT_xTNFa: BioMAP Diversity Plus: BT Assay for Tumor necrosis factor alpha (TNF-alpha) Biomarker Activity (AID 2284230); settings: primary human B cells with PBMC
Outline: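 Compounds were added to a B cell plus PBMC co-culture, and after 24 h secreted TNF-alpha was quantified with Luminex xMAP technology, with responses fitted upward from the DMSO control.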

[11] = read-out: Vascular cell adhesion molecule 1 (VCAM1), VCAM1 (gene 7412); test: BSK_MyoF_VCAM1: BioMAP Diversity Plus: MyoF Assay for Vascular cell adhesion molecule 1 (VCAM1) Biomarker Activity (AID 2284231); settings: primary human lung fibroblasts
Outline: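 Steps: fibroblasts from human lung exposed to compound; biomarker quantified by ELISA at 24 h; values analysed for upward change over the DMSO baseline.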

[12] = read-out: Collagen I, COL1A1 (gene 1277); test: BSK_MyoF_CollagenI: BioMAP Diversity Plus: MyoF Assay for Collagen I Biomarker Activity (AID 2284238); settings: primary human lung fibroblasts
Outline: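 Multiplexed primary human lung fibroblast system; Collagen I measured by ELISA at 24 h post-dose. Increases are referenced to DMSO.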

[13] = read-out: Collagen III, COL3A1 (gene 1281); test: BSK_MyoF_CollagenIII: BioMAP Diversity Plus: MyoF Assay for Collagen III Biomarker Activity (AID 2284239); settings: primary human lung fibroblasts
Outline: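 Compounds are added to primary human lung fibroblasts and left for 24 hours. Collagen III is then quantified by ELISA. Analysis takes DMSO as baseline and fits increases in signal.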

[14] = read-out: Interleukin 17F (IL17F), IL17F (gene 112744); test: BSK_BT_xIL17F: BioMAP Diversity Plus: BT Assay for Interleukin 17F (IL17F) Biomarker Activity (AID 2284243); settings: primary human B cells with PBMC
Outline: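 Measures secreted IL-17F from a human B cell plus PBMC co-culture at 24 h post-dose by Luminex xMAP, with DMSO defining baseline activity.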

[15] = read-out: Actin alpha 1 (ACTA1), ACTA1 (gene 58); test: BSK_MyoF_ACTA1: BioMAP Diversity Plus: MyoF Assay for Actin alpha 1 (ACTA1) Biomarker Activity (AID 2284244); settings: primary human lung fibroblasts
Outline: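 alpha-SMA levels read by ELISA against DMSO baseline, 24 h post-dose, in primary human lung fibroblasts. Parallel cultures stained with 0.1% SRB after 10% TCA fixation (560 nm) to flag overt cytotoxicity.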

[16] = read-out: Interleukin 2 (IL2), IL2 (gene 3558); test: BSK_BT_xIL2: BioMAP Diversity Plus: BT Assay for Interleukin 2 (IL2) Biomarker Activity (AID 2284245); settings: primary human B cells with PBMC
Outline: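 Secreted IL-2 was read by Luminex xMAP from B cells co-cultured with PBMC (human primary) 24 h post-dosing; activity was analysed as gain of signal relative to DMSO vehicle.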

[17] = read-out: Basic fibroblast growth factor (bFGF), FGF2 (gene 2247); test: BSK_MyoF_bFGF: BioMAP Diversity Plus: MyoF Assay for Basic fibroblast growth factor (bFGF) Biomarker Activity (AID 2284246); settings: primary human lung fibroblasts
Outline: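 bFGF was measured by ELISA in primary human lung fibroblasts 24 h after chemical addition. Signal was analysed as positive-direction change relative to DMSO baseline.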

[18] = read-out: Plasminogen activator inhibitor-1 (PAI1), SERPINE1 (gene 5054); test: BSK_MyoF_PAI1: BioMAP Diversity Plus: MyoF Assay for Plasminogen activator inhibitor-1 (PAI1) Biomarker Activity (AID 2284256); settings: primary human lung fibroblasts
Outline: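 Activity reflects increased PAI-1, determined by ELISA and compared with DMSO, in human lung fibroblasts treated for 24 h.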

[19] = molecular target: Estrogen receptor (Homo sapiens) (UniProt P03372); test: ATG_ERa_TRANS: Attagene TRANS-FACTORIAL HepG2 Assay for human Estrogen Receptor alpha (ERa) (AID 2282970; active = hit-call score of the fitted dose curve at least 0.9, where 1 is the maximum); settings: HepG2 Attagene TRANS ERa GAL4 reporter, mRNA
Outline: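 Transfected HepG2 cells carrying GAL4-UAS-driven reporter units were dosed for 24 hours. Total RNA was reverse-transcribed, reporter sequences PCR-amplified, FAM-labelled, HpaI-digested and resolved by capillary electrophoresis. Increases over DMSO control defined activity.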

Measured: AC50

Sequence of Tumor necrosis factor (Homo sapiens) (P01375 whole entry, looked up): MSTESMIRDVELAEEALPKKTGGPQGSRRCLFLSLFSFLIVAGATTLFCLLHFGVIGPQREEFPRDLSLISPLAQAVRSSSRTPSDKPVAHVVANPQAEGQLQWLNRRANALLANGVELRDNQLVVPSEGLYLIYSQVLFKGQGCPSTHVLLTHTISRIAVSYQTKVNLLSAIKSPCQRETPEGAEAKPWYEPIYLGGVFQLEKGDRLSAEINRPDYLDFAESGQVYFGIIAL
Sequence of Estrogen receptor (Homo sapiens) (P03372 whole entry, looked up, the tested form may be a part): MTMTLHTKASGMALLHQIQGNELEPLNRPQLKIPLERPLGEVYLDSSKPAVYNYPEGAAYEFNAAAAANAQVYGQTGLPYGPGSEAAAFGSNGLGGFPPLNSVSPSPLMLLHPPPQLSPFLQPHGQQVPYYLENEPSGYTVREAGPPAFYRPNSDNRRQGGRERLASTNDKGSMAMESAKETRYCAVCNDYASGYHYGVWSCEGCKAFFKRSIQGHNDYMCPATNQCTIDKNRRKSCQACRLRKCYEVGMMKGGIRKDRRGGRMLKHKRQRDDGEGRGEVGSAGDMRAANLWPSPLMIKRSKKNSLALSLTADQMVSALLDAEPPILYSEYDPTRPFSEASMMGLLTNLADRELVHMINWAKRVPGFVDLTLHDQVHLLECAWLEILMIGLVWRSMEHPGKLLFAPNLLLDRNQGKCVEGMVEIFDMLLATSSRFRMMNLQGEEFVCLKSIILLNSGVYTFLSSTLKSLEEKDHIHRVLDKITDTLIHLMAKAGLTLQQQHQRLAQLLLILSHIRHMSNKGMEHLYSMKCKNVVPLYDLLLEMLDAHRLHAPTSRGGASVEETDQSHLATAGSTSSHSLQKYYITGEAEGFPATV

Oc1cccc2ccccc12
active: [8] 0.0576 µM | [13] 5.51 µM
not listed: [19]
inactive: all other assays above

NC(N)=Nc1nc(CSCCC(N)=NS(N)(=O)=O)cs1
inactive: [19]

CC(C)CC(=O)CC(C)CC(C)C (stereo not drawn)
active: [1] 36.6 µM | [2] 37.8 µM | [4] 31.6 µM
not listed: [19]
inactive: all other assays above

CCCCCCCCCCCCCCCCCC[N+](C)(C)C
inactive: [19] | [3]
active: [1] 1.36 µM | [2] 1.34 µM | [4] 5.94 µM | [5] 2.15 µM | CD40, CD40 (gene 958) 6.84 µM | [6] 4.37 µM | [7] 0.706 µM | [8] 5 µM | [9] 1.36 µM | [10] 2.62 µM | [11] 3.33 µM | [12] 1.35 µM | [13] 2.73 µM | [14] 2.08 µM | [15] 1.69 µM | [16] 1.81 µM | [17] 3.73 µM | [18] 3.36 µM

Sc1nc2ccccc2s1
not listed: [19]
inactive: all other assays above

CCCCCCCCCCC1CO1 (stereo not drawn)
active: [1] 14.7 µM | [2] 37.8 µM | [4] 31.6 µM | [5] 30.3 µM | [11] 30.7 µM | [12] 31.8 µM | [13] 31.2 µM | [15] 33.5 µM | [17] 31.1 µM | [18] 29 µM
inactive: [3] | [6] | [7] | [8] | [9] | [10] | [14] | [16]

c1cc[c]([Bi]([c]2ccccc2)[c]2ccccc2)cc1
active: [19] 4.16 µM

COc1ccc2ccccc2c1
inactive: [19]

Cc1cccnc1
not listed: [19]
inactive: all other assays above

CC(=O)c1nccs1
active: [19] 39.3 µM

CN(C)CCC(c1ccc(Cl)cc1)c1ccccn1 (stereo not drawn)
not listed: [19]
inactive: all other assays above

Oc1ccc(Oc2ccccc2)cc1
active: [19] 1.44 µM
